Experimental data from PubChem BioAssay.
Inconclusive results are not listed. The source made the active and inactive calls. Rule as the data show it, unless noted: active = inhibition above about 30%; inactive = the rest.

Experiments:
[1] = Her2 expression decrease, cell viability multiplex – SKBR3 breast tumor cells, AlphaScreen, ATP viability, primary screen (AID 461;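 active = Her2 level under about 52% in both replicate screens, with viability over 70% of control, limit read from the data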;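 as to Her2 level: lower value means less Her2 protein in the cells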;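 as to viability: percent of carrier control wells set as 100% viability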); conditions: SKBR3 Her2 protein level, 18-24 h, measured here: SKBR3 viability, ATP luminescence, at 10 µM
[2] = target: Receptor tyrosine-protein kinase erbB-2 (Homo sapiens) (UniProt P04626); assay: as above; conditions: 18-24 h, at 10 µM, stronger effect = lower value
[3] = reduced viability of SK-BR-3 breast cancer cells – cell-based, 24 h, human, pilot screen (AID 572;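 active = viability at or below 10% of carrier control in both of two separate runs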;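 also: compound exposure lasted between 18 and 24 h rather than exactly 24 h; 100% = carrier-treated control wells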); conditions: SK-BR-3 viability, CellTiter-Glo luminescence, at 10 µM, stronger effect = lower value
[4] = HUVEC growth inhibition – cell-based, human, primary screen (AID 575;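 active = viability at or below 30% in both replicate assays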;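 also: 100% = median of untreated cell wells with 0.1% DMSO on each plate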); conditions: HUVEC proliferation, CellTiter-Glo luminescence, 72 h; at 10 µM; stronger effect = lower value
[5] = H69AR cell proliferation blockers – human, duplicate replicates, primary screen (AID 580;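 active = viability at or under a set limit in both replicates, limit being median viability minus 3 SD, cut at about 48% in these data, passing the limit was not always enough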;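 also: 100% = mean luminescence of untreated wells and 0% = no signal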); conditions: H69AR lung tumor cells viability, ATP luminescence, 72 h; at 10 µM; stronger effect = lower value
[6] = MRP1 drug-resistance reversers in H69AR cells – cell-based, doxorubicin co-treatment, pilot screen (AID 601;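 active = viability loss from added drug above about 55%, and viability with drug at most 40%, in both replicates, limit read from the data, passing the limit was not always enough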); conditions: CellTiter-Glo, 72 h, at 10 µM; for differential viability (reversal): stronger effect = higher value
[7] = yeast transport mutant growth inhibition pilot in 384-well plates, post-Golgi transport modulator project (AID 636; in the data active = inhibition above about 31%); conditions: absorbance 615 nm, about 18 h, stronger effect = higher value
[8] = growth suppression of yeast trafficking mutant, preliminary HTS, modulators of trafficking downstream of Golgi apparatus project, 1536-format plate, OD 615 nm (AID 637); conditions: yeast transport mutant growth, absorbance 615 nm, 18 h; stronger effect = higher value
[9] = S. cerevisiae growth inhibition in permissive medium (OD615), pilot counter-assay for S. cerevisiae lifespan shortening project, permissive growth control (AID 705;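 active = growth inhibition above 25% in both replicates, a cutoff set 3 SD above the mean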); conditions: OD615, 24 h, at 10 µM, stronger effect = higher value
[10] = S. cerevisiae growth inhibition in restrictive medium, OD615, pilot screen, restrictive growth control, yeast lifespan reduction project (AID 706;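 active = growth inhibition above a set limit, 3 SD over mean compound inhibition, in both replicates, cut at about 43% in these data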;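 also: modified DeaD lifespan yeast strain shifted to restrictive glucose medium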); conditions: OD615, 48 h, at 10 µM, stronger effect = higher value
[11] = doxorubicin toxicity protection in MRP-1 cells – H69AR cells, CellTiter-Glo, duplicate, MRP-1 activator project, pilot screen (AID 807;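 active = viability increase at or above a cutoff of the median across tested compounds plus 3 SD, cut at about 8.5% in these data, passing the limit was not always enough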;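 also: compound pretreatment 18-22 h then 72 h combined with doxorubicin; 0% = doxorubicin alone and 100% = vehicle without doxorubicin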); conditions: H69AR viability with doxorubicin, CellTiter-Glo luminescence; at 10 µM; stronger effect = higher value
[12] = viability of HCT116 without oncogenic beta-catenin – human colon tumor cells, pilot screen (AID 823;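 active = cell viability at or below a set limit in both duplicate runs, the limit being the all-compound median minus 4 SD, cut at about 23% in these data, passing the limit was not always enough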;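 also: 0% = wells killed by 20 µM Hyamine and 100% = untreated DMSO cell wells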); conditions: HCT116 beta-catenin knockout viability, CellTiter-Glo, 60 h; at 10 µM; stronger effect = lower value
[13] = viability of PTEN-null HCT116 cells – cell-based, HCT116 clonal line, CellTiter-Glo, pilot screen (AID 824;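 active = viability at or below 27.92% in each of two runs, the all-compound median minus 4 SD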;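 also: 0% = 20 µM Hyamine control and 100% = vehicle cell control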); conditions: HCT116 PTEN-deleted viability, 60 h, at 10 µM, stronger effect = lower value
[14] = RAM pathway blockade in budding yeast – dse1pr::URA3 reporter, 5-FOA selection, pilot screen (AID 869;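 active = inhibition over a set limit, the all-compound mean plus 3 SD, in both replicate runs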;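 also: 0% = DMSO wells with no growth and 100% = 10 µM 1-NA-PP1 with full growth; RAM network block rescues cells from 5-FOA so hits raise OD615 growth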); conditions: S. cerevisiae dse1pr::URA3 5-FOA growth, OD615, 2 d; at 10 µM; stronger effect = higher value; strain carries analog-sensitive mutant Cbk1 kinase
[15] = RAM signaling pathway blockade in yeast – S. cerevisiae, Pdr1DBD-CYC8 efflux-inhibited sensitized strain, primary screen (AID 1298;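 active = RAM network inhibition above 8.4% in each of two replicates, 3 SD over the compound average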;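 also: 0% = DMSO untreated cells without growth and 100% = 10 µM 1-NA-PP1 full growth; higher means more yeast growth rescued from 5-FOA killing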); conditions: S. cerevisiae cbk1-as DSE1-URA3 strain, 5-FOA growth OD615, 2 d; at 50 µM; stronger effect = higher value
[16] = H69AR cells + 2 uM doxorubicin, measured here: viability with 2 uM doxorubicin, stronger effect = lower value
[17] = H69AR cells, compound alone cytotoxicity

Sequence of Receptor tyrosine-protein kinase erbB-2 (Homo sapiens) (P04626 whole entry, looked up): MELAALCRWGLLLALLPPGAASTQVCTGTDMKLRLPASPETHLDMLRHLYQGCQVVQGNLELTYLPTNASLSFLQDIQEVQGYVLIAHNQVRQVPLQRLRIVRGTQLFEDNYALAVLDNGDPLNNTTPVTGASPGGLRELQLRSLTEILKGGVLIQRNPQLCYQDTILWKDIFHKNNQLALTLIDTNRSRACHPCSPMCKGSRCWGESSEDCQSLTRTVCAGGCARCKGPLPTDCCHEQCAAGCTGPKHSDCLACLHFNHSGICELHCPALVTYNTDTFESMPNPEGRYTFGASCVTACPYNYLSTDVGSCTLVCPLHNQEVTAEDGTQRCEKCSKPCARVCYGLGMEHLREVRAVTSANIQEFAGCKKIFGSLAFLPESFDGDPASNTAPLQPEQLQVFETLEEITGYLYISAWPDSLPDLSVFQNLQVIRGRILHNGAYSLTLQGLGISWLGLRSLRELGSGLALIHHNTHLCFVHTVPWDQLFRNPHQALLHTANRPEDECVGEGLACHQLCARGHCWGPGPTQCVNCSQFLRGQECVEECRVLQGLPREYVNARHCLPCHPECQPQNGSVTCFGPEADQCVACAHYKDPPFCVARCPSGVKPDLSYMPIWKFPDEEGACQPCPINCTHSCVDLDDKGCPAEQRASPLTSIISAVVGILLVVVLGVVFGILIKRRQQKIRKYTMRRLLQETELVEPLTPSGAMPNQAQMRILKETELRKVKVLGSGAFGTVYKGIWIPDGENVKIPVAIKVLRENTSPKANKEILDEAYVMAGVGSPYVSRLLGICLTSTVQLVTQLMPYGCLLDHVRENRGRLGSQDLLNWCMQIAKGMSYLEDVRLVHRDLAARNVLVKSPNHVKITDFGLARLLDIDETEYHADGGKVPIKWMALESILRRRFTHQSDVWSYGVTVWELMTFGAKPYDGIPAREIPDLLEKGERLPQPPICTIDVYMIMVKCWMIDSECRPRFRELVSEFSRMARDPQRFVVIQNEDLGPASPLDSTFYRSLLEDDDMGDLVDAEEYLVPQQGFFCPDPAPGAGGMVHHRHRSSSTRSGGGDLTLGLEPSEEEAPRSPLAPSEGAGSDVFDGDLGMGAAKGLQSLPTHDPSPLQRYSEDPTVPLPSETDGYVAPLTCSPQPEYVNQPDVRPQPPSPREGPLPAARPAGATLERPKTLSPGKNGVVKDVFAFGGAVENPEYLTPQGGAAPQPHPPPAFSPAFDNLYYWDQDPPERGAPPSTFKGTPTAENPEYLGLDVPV

SMILES	viability [1] [%]	Her2 level [2]	viability [3]	viability [4]	viability [5]	differential viability (reversal) ([6]; H69AR cells + 2 uM doxorubicin)	viability [6, 16] [%]	viability [6, 17] [%]	inhibition [7]	inhibition [8]	growth inhibition [9]	growth inhibition [10]	viability increase [11]	viability [12]	viability [13]	inhibition [14]	RAM network inhibition [15]
COc1ccc(S(=O)(=O)NCC(c2cccnc2)N2CCN(C)CC2)cc1C (stereo not given)	97	98.5% (inactive)	97% (inactive)	80.9% (inactive)	91% (inactive)	-2.52% (inactive)	93.5	91	-0.64% (inactive)	-2% (inactive)	1.16% (inactive)	-9.37% (inactive)	-2.64% (inactive)	97.8% (inactive)	96.1% (inactive)	2.23% (inactive)	0.11% (inactive)
O=C(c1ccco1)N1CCN(C(=O)C2CC(c3ccc(F)cc3)=NO2)CC1 (stereo not given)	88	112% (inactive)	88% (inactive)	94.1% (inactive)	88.5% (inactive)	0.74% (inactive)	87.8	88.5	-1.15% (inactive)	-4.17% (inactive)	-1.38% (inactive)	22% (inactive)	-1.41% (inactive)	106% (inactive)	105% (inactive)	0.47% (inactive)	5.01% (inactive)
Cc1ccc(C(=O)CC2(O)C(=O)N(C)c3ccc(Br)cc32)c(C)c1 (stereo not given)	85	88.5% (inactive)	85% (inactive)	77.7% (inactive)	75% (inactive)	-16.9% (inactive)	91.9	75	-4.13% (inactive)	-0.83% (inactive)	2.26% (inactive)	9.8% (inactive)	-4.61% (inactive)	71.5% (inactive)	74.7% (inactive)	2.44% (inactive)	4.59% (inactive)
CCc1cccc(NC(=O)Cn2cc3c(n2)CCCC3)c1	105	95.5% (inactive)	105% (inactive)	89.8% (inactive)	94.8% (inactive)	4.52% (inactive)	90.3	94.8	-4.53% (inactive)	-3.11% (inactive)	-17.8% (inactive)	-2.27% (inactive)	-1.41% (inactive)	96.6% (inactive)	97.2% (inactive)	1.69% (inactive)	0.42% (inactive)
CC(C)(C)SCCNC(=O)CSc1ccccc1	102	80% (inactive)	102% (inactive)	93.3% (inactive)	101% (inactive)	9.85% (inactive)	91	101	-6.22% (inactive)	1.9% (inactive)	-0.57% (inactive)	9.05% (inactive)	-0.61% (inactive)	107% (inactive)	98.3% (inactive)	0.055% (inactive)	4.54% (inactive)
Cc1c(C)c2ccc(OC3CCCCC3=O)cc2oc1=O (stereo not given)	100	112% (inactive)	100% (inactive)	82.6% (inactive)	85.8% (inactive)	10.4% (inactive)	75.4	85.8	-1.92% (inactive)	-2.67% (inactive)	-16.6% (inactive)	-7.25% (inactive)	0.57% (inactive)	104% (inactive)	101% (inactive)	0.48% (inactive)	1.93% (inactive)
COc1ccccc1NC(=O)N1CCN(c2cccc(C(F)(F)F)c2)CC1	89	98.5% (inactive)	89% (inactive)	78.1% (inactive)	95.2% (inactive)	16.9% (inactive)	78.2	95.2	-3.11% (inactive)	-10.3% (inactive)	-10.8% (inactive)	3.75% (inactive)	2.13% (inactive)	89.5% (inactive)	84.7% (inactive)	0.115% (inactive)	2.91% (inactive)
O=c1[nH]c(SCc2ccc(F)cc2)nc2c1cnn2-c1ccc(F)cc1	69	106% (inactive)	69% (inactive)	70.7% (inactive)	79.1% (inactive)	38.2% (inactive)	40.8	79.1	1.87% (inactive)	12.3% (inactive)	-5.11% (inactive)	-7.31% (inactive)	-6.32% (inactive)	39.8% (inactive)	51.5% (inactive)	1.02% (inactive)	4.01% (inactive)
Cc1ccccc1-c1nc(CN2CCC(C(=O)N3CCC(C(N)=O)CC3)CC2)c(C)o1	108	104% (inactive)	108% (inactive)	105% (inactive)	89.5% (inactive)	4.8% (inactive)	84.7	89.5	-5.73% (inactive)	4.67% (inactive)	-8.16% (inactive)	3.29% (inactive)	-2.4% (inactive)	92.8% (inactive)	99.2% (inactive)	1.07% (inactive)	2.99% (inactive)
CC1CCCN(C(=O)CN2C(=O)c3ccccc3C2=O)C1 (stereo not given)	93.5	104% (inactive)	93.5% (inactive)	93.8% (inactive)	84.8% (inactive)	-6.78% (inactive)	91.6	84.8	-3.59% (inactive)	-6.33% (inactive)	-15.4% (inactive)	-9.79% (inactive)	-0.25% (inactive)	101% (inactive)	98.7% (inactive)	1.7% (inactive)	0.38% (inactive)
